In article PMC4336329 (PLoS ONE, 2015):
Screen size: about 310,000 compounds; about 14,000 (4.5%) showed an effect of 50% or more. Effects have a minus sign here. The entries come from a sample that favours strong results as a whole.

Target: human ether-à-go-go-related gene (hERG) potassium channel (human, UniProt Q12809)
Experiment: primary screen, population patch clamp on CHO cells stably expressing hERG; higher = less effect of the substance
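Also: peak tail current of the secondary pulse compared with the same well before compound.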

human ether-à-go-go-related gene (hERG) potassium channel, sequence (Q12809 whole entry, looked up): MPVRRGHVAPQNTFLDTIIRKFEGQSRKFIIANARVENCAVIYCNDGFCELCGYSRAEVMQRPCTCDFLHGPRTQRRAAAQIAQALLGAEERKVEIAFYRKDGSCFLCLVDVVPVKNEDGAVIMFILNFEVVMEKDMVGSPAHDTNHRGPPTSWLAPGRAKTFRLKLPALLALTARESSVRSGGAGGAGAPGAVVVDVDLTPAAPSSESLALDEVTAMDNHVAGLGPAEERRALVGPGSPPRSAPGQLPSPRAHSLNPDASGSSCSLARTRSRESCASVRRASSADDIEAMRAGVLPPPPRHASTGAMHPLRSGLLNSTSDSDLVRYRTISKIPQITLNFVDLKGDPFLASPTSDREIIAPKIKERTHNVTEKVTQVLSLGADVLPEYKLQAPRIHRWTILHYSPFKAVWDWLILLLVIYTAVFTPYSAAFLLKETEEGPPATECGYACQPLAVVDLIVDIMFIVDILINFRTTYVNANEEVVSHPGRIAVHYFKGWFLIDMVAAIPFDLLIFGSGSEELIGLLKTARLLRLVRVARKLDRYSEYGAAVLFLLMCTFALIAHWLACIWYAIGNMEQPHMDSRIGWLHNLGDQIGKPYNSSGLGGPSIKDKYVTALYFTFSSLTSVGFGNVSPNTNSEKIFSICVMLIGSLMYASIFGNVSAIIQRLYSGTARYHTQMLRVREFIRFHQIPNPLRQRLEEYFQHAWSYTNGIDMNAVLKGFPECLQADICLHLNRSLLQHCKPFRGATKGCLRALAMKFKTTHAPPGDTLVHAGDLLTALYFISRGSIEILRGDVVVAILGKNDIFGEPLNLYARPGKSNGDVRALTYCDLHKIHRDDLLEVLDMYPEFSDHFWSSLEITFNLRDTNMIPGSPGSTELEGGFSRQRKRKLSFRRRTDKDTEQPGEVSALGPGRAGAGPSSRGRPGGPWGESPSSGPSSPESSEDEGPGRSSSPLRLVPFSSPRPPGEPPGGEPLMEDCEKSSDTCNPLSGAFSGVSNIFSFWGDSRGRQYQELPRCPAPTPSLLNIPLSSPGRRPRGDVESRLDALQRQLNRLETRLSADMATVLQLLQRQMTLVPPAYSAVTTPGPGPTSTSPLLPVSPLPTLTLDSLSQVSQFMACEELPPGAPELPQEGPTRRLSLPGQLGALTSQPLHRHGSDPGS

SMILES	hERG current change (%, negative = inhibition) at 10uM
Cc1cc(=O)oc2cc(OCC(=O)NC3CCCCC3)ccc12	-60.7%
CCOc1ccc(Nc2nc(N3CCOCC3)nc(N3CCOCC3)n2)cc1	-17.9%
O=C(C1CCC(=O)N1Cc1ccccc1Cl)N1CCC2(CC1)OCCO2 (stereo not shown)	-29.7%
Cc1ccc(NC(=O)CCC(=O)c2cccs2)cc1F	2.31%
COc1ccc(C(C)=O)cc1COC(=O)CNC(=O)c1ccc(Cl)cc1	-4.06%
Cc1cc(C(=O)OCC(=O)Nc2nc(-c3ccccc3)cs2)c(C)o1	15.8%
Cc1cc(C)nc(N2CCCC(CCC(=O)NCc3ccc(F)c(F)c3)C2)n1 (stereo not shown)	-1.25%
CC(=O)Nc1ccc2c(c1)nc(CCN1CCC(C)CC1)n2C	8.83%
CCOC(=O)C(CC)/C(C)=N\NC(=O)c1cccc(C)c1 (stereo not shown)	35.5%
CCC(C)NS(=O)(=O)c1ccc(F)c(C(=O)Nc2c(F)cc(F)cc2Br)c1 (stereo not shown)	-60.8%
CCOc1ccc(C(=O)NC(=S)NCc2cccnc2)cc1[N+](=O)[O-]	-2.86%
CN(CC1COCCO1)C(=O)c1cc(COc2c(F)cccc2F)on1 (stereo not shown)	6.62%
CC(=O)Nc1ccc(C)cc1	12.2%
COCCn1c(SCC(=O)N2CCCCCC2)nc2c([nH]c3ccccc32)c1=O	-5.06%
O=C(CN1CCOCC1)Nc1cc(C(F)(F)F)ccc1Cl	-0.356%
Cc1ccccc1NCN1C(=O)C2C3C=CC(C3)C2C1=O (stereo not shown)	6.34%
COc1ccccc1C(=O)CC(=O)C(=O)Nc1cccc([N+](=O)[O-])c1C	8.79%
N#Cc1c2c(c(NCCOCCO)n3c1nc1ccccc13)CCCC2	-63.3%
C=CCn1c(SCC(=O)NC2CCS(=O)(=O)C2)nc2sc(CC)cc2c1=O (stereo not shown)	-47.8%
O=C1C2ON(c3ccccc3)C(c3cccnc3)C2C(=O)N1c1ccc(Cl)c(Cl)c1 (stereo not shown)	10.5%
COc1ccc(C(=O)CN(C(=O)c2ccc(Cl)cc2)N2C(=O)C3CCCCC3C2=O)cc1 (stereo not shown)	-6.63%
CCOc1ccc(S(=O)(=O)N2CCOCC2)cc1NC(=O)CN1C(=O)NC2(CCCCC2)C1=O	-17.9%

SMILES	hERG current change (%, negative = inhibition) at 10uM
CC1(C)OC2CC3C4CC(F)C5=CC(=O)C=CC5(C)C4(F)C(O)CC3(C)C2(C(=O)CO)O1 (stereo not shown)	-7.01%
O=C(CCCCn1c(=O)c2ccccc2n(CC(=O)NC2CCCC2)c1=O)NCc1ccco1	-15.6%
O=C(CSc1nc2[nH]ncc2c(=O)n1-c1ccccc1)c1ccc2c(c1)OCCO2	-6.39%
CCOc1ccc2nc3c(cc2c1)CN(CCOC)C(=NC)S3.Cl	11.2%
C=CCc1ccccc1OCC(O)CN1CCN(c2ccccc2F)CC1.Cl (stereo not shown)	-40.9%
CCOc1ccc(S(=O)(=O)NCCC(=O)N2CCN(c3ncccn3)CC2)cc1	-8.57%
Cl.Fc1ccc(Cn2nnnc2CN2CCc3ccccc3C2)cc1	-10.6%
O=C(NC1CC(=O)c2sccc21)c1ccc(Cl)cc1Cl (stereo not shown)	-35.6%
CCCc1[nH]n(-c2ccc([N+](=O)[O-])cc2)c(=O)c1C=NCCN1CCNCC1	-47.1%
COc1ccccc1N(CC(O)Cn1ccnc1C)S(=O)(=O)c1ccc(C)cc1.Cl (stereo not shown)	-39.3%
CCCc1ncc(CN2CCCC(C(=O)Nc3ccc(-c4cccc(OC)c4)cc3)C2)cn1 (stereo not shown)	-39.7%
O=C(N/N=C/C(Br)=C/c1ccccc1)c1ccccc1F	-38.5%
Cc1ccc(S(=O)(=O)N(CC(=O)N2CCCC2)C2CCCCC2)cc1	-37.7%
Cn1cccc1Cc1nnc(SCC(=O)Nc2ccc(F)cc2F)n1-c1ccc(F)cc1	-40.9%
CCN(C(=O)CSc1nc(N)cc(=O)[nH]1)c1c(N)n(Cc2ccccc2)c(=O)[nH]c1=O	2.41%
CC(NC(=O)c1ccccc1SCC(=O)N1CCCC1)c1ccccc1 (stereo not shown)	-26.1%
CCc1nc(C#N)c(N2CCOCC2)o1	2.54%
CC(C)(C)NC(=O)NC(=O)CN1CCN(Cc2ccccc2)CC1	-1.77%
CS(=O)(=O)Nc1cccc(C2=NN(C(=O)c3cccc([N+](=O)[O-])c3)C(c3cccs3)C2)c1 (stereo not shown)	-13.4%
O=C(/C(C=Nc1ccc(Br)cc1)=C(/O)c1ccco1)C(F)(F)F	-52.6%
COCCNC(=O)c1c[nH]c2ccc(S(=O)(=O)N3CCc4ccccc43)cc2c1=O	6.11%
CCOC(=O)c1cnc2ccccc2c1NCCc1ccc(OC)c(OC)c1	-78.2%

SMILES	hERG current change (%, negative = inhibition) at 10uM
Cc1cc(NC(=O)c2sc(Nc3ccc(F)cc3)nc2N)no1	20%
CCOC(=O)C1CCCN(Cc2nc(N)nc(Nc3ccc(OC)cc3)n2)C1 (stereo not shown)	-75.6%
Cc1ccc(OCC(=O)Nc2ccc(C(=O)O)cc2NC(=O)COc2ccc(C)c(C)c2)cc1C	6.5%
CCN(CC)CCOCCOc1ccccc1F	-3.91%
NS(=O)(=O)c1ccc(NC(=O)CSc2nnc(C3CC3)n2C2CC2)cc1	22%
CC(C)C(c1nnnn1Cc1ccc(F)cc1)N1CCN(C(=O)c2ccco2)CC1 (stereo not shown)	-49.1%
Cn1c(=O)c2c(ncn2CC(=O)OCC(=O)NC2CCCc3ccccc32)n(C)c1=O (stereo not shown)	2.36%
Cc1ccc2c(c1)C1CN(C)CCC1N2C(=O)c1cn(-c2ccccc2)nc1-c1ccccc1 (stereo not shown)	-65.6%
Cc1cc(C)c2c(n1)nn1c(N3CCN(c4ccccc4)CC3)cc(C)nc21	4.66%
COc1ccc(CCNC(=O)NC2CCCCC2)cc1	0.125%
Cc1cc(C)c2c(=O)[nH]n(C(C)C)c2n1	7.27%
O=C1NCN(c2ccccc2)C12CCN(c1nnnn1-c1ccccc1)CC2	-11.7%
CN1CCN(c2nc(-c3cccs3)nc3ccccc23)CC1	-73.9%
Cc1ccc(CSC2=Nc3ccccc3C3=NC(CCC(=O)NCc4ccco4)C(=O)N23)cc1 (stereo not shown)	-68.8%
CCOC(=O)c1[nH]c2ccc(Br)cc2c1NC(=O)CCN1CCCC(C)C1 (stereo not shown)	-73.1%
CC1Nc2ccccc2C(=O)N1NC(=O)c1ccc(Br)cc1 (stereo not shown)	-9.66%
COc1ccc(CN2CCN(Cc3ccccc3OC)CC2)cc1.O=C(O)C(=O)O	2.68%
COc1cccc(OC)c1OCCN1CCN(C(=O)c2ccco2)CC1.Cl	-16.2%
OCc1cc(C(O)CNCCCCCCOCCCCc2ccccc2)ccc1O (stereo not shown)	-57.9%
O=C(CNC(=O)c1ccc(OC(F)F)cc1)NCC1(N2CCOCC2)CCCCC1	-68.5%
CCOc1cc(CNCCc2ccc(S(N)(=O)=O)cc2)ccc1OCc1ccc(Cl)cc1.Cl	-18.5%
COc1ccc(-c2cc(=O)oc3cc(OCC(C)=O)ccc23)cc1	-74.6%

SMILES	hERG current change (%, negative = inhibition) at 10uM
CN(C)CCN(C(=O)c1cccc2ccccc12)c1nc2cc3c(cc2s1)OCO3.Cl	-22.3%
COc1cccc(-c2nn3c(-c4ccccn4)nnc3s2)c1	-28%
O=C(CC1N=C2c3ccccc3N=C(SCc3ccc(Cl)cc3)N2C1=O)NCc1ccco1 (stereo not shown)	-75.3%
COC(=O)c1ccc(OCCN2CCCCCC2)cc1.O=C(O)C(=O)O	-1.51%
COC(=O)CSc1nc2c(c(=O)[nH]c(=O)n2C)n1CCC(C)C	-3.93%
Cl.Oc1ccc(C2=CCNCC2)cc1O	10.1%
O=[N+]([O-])c1ccc(S(=O)(=O)N2CCC3(CC2)OCCN3S(=O)(=O)c2cccs2)cc1	-50.4%
COc1cc2c(cc1OC)C(c1cccc(C)c1)CC(=O)N2 (stereo not shown)	-10.5%
CCCC(=O)NC(=S)Nc1cccc(NC(=O)c2ccc(Cl)cc2Cl)c1	11.6%
O=C(Cn1c(C(=O)N2CCc3ccccc3C2)cc2sccc21)c1ccccc1	4.01%
O=C(Nc1cccc(F)c1)N1CCN(C/C=C/c2ccccc2)CC1	-59%
CCc1ccc(-c2csc(NC(=O)c3cccnc3)n2)cc1	-3.93%
O=C(CSc1n[nH]c(=O)[nH]c1=O)c1ccc(Cl)cc1Cl	16.1%
CCOc1ccc2ccccc2c1/C=N/NC(=O)c1c(C)cc(C)[nH]c1=O	0.637%
CCOP(=O)(OCC)c1nc(-c2ccccc2)oc1N1CCCCC1	4.4%
COc1ccccc1NC(=O)COc1ccc(Br)cc1CNC1CCCC1	-53.2%
COc1ccc(NS(=O)(=O)c2ccc(NC(=O)Cc3cccs3)cc2)cc1	12.7%
COc1ccc(CCNC(=O)C(=O)NCC2CCCO2)cc1 (stereo not shown)	-0.535%
CCOC(=O)N1CCN(S(=O)(=O)c2cc(Cl)c(OC)cc2Cl)CC1	4.96%
CC(C)(C)c1ccc(OCC(=O)NCCN2CCCC2)cc1.Cl	-33.7%
CCc1nc(Nc2ccccc2F)c2oc3ccccc3c2n1.Cl	6.04%
Cc1ccc(C(=O)NC(C)c2ccc(-n3ccnc3)cc2)c(C)c1 (stereo not shown)	-57.4%
